# PubChem BioAssay
# Activity calls are given as the source filed them.
# Experiments:
# [1] = compounds binding Alexa647 anti-His antibody – biochemical, small-molecule microarray, 635 nm fluorescence, artefact control for SMM control protein annotation, primary screen (AID 1128); conditions: higher = more signal;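 note: score merges feature fluorescence with signal-to-noise for each printed compound spot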
# [2] = test system: Human papillomavirus type 1a E7 protein (residues 1-88); assay: HPV1a E7 small-molecule binders, primary screen, biochemical, small-molecule microarray, residues 1-88, 635 nm (AID 1129); conditions: small-molecule microarray binding, fluorescence 635 nm; higher = more signal
# [3] = target: Focal adhesion kinase 1 (Homo sapiens) (UniProt Q05397); assay: PTK2 protein binding on printed compound slides – biochemical, small-molecule microarray, 635/667 nm fluorescence, BSA, DTT, primary screen (AID 1130); conditions: 635 nm fluorescence, higher = more signal;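 note: composite of spot emission at 667 nm and signal to noise over triplicate slides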
# [4] = test system: Fibrinogen (Alexa647-labelled); assay: Alexa647-fibrinogen binding to printed small molecules – biochemical, small-molecule microarray, 635/667 nm fluorescence, artefact control for SMM control-protein annotation, profiling panel (AID 1131); conditions: fibrinogen-A647 binding fluorescence, higher = more signal;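 note: z-score merges 667 nm fluorescence with per-spot signal-to-noise over triplicate slides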
# [5] = target: Follistatin (Homo sapiens) (UniProt P19883); assay: FST protein binding to printed compounds – biochemical, small-molecule microarray, 635/667 nm fluorescence, primary screen (AID 1132); conditions: 635 nm fluorescence, higher = more signal
# [6] = target: Fibroblast growth factor 2 (Homo sapiens) (UniProt P09038); assay: basic fibroblast growth factor binding to printed compounds – biochemical, small-molecule microarray, 635/667 nm fluorescence, primary screen (AID 1133); conditions: FGF2, fluorescence 635/667, higher = more signal
# [7] = JC-1 mitochondrial potential readout, lung cancer cells – cell-based, A549, JC-1 fluorescence, basal, 24 h, 100 nL, profiling panel (AID 1138); conditions: higher = more signal;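 note: A549 lung adenocarcinoma cells under basal conditions with no added stimulus; test concentration not given here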
# [8] = test system: Lefty1; assay: Lefty1 protein binding to printed compounds – biochemical, small-molecule microarray, 635/667 nm fluorescence, primary screen (AID 1139); conditions: fluorescence 635/667, higher = more signal
# [9] = test system: wheat germ agglutinin (Triticum aestivum), Alexa647-labelled; assay: Alexa647-WGA lectin binding to printed small molecules – biochemical, small-molecule microarray, 635/667 nm fluorescence, artefact control for SMM control-protein annotation, profiling panel (AID 1140); conditions: WGA-A647 binding, 635 nm fluorescence, higher = more signal;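 note: score merges 667 nm feature emission with signal to noise over triplicate slides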
# [10] = target: Luciferin 4-monooxygenase (Photinus pyralis) (UniProt P08659); assay: inhibition of purified Photinus pyralis luciferase – biochemical, luminescence, purified enzyme, 2006 set, primary screen (AID 1141); conditions: purified firefly luciferase, SteadyGlo luminescence, 30 min; higher = more signal, called active from +8 up or from −8 down;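 note: cell-free assay with purified firefly luciferase at 100 ng per well in PBS; test concentration not given here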
# Chain of Luciferin 4-monooxygenase (Photinus pyralis) (P08659 whole entry, looked up): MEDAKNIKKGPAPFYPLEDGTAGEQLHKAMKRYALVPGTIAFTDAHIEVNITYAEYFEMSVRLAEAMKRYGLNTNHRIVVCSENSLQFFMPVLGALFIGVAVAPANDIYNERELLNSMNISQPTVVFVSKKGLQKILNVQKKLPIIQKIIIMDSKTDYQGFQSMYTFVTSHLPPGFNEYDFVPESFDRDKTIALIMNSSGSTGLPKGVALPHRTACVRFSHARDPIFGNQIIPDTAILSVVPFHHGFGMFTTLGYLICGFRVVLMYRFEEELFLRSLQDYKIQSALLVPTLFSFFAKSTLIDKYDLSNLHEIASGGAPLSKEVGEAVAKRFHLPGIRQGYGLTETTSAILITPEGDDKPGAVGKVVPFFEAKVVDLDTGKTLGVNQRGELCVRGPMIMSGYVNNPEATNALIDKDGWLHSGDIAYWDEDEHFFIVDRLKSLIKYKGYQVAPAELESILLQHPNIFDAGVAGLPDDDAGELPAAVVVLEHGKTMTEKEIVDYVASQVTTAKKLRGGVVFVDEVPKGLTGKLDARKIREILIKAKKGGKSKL
# Chain of Follistatin (Homo sapiens) (P19883 whole entry, looked up): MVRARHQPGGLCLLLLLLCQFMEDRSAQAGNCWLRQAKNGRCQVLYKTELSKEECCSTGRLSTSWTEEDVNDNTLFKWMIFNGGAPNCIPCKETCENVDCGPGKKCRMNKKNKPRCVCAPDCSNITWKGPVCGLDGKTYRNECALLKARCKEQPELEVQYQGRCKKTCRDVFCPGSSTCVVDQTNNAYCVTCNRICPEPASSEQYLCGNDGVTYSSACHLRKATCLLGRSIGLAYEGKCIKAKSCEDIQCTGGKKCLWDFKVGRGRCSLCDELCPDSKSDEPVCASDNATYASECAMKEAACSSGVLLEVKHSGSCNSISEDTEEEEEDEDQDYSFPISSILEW
# Chain of Fibroblast growth factor 2 (Homo sapiens) (P09038 whole entry, looked up): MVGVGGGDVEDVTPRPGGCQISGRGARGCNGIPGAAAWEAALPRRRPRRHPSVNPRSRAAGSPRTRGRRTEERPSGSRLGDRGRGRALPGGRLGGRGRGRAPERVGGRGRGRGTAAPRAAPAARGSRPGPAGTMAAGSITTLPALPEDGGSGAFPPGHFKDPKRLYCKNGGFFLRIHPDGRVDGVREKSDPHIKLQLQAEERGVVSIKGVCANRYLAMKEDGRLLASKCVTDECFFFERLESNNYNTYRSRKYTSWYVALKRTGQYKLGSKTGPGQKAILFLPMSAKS
# Chain of Focal adhesion kinase 1 (Homo sapiens) (Q05397 whole entry, looked up): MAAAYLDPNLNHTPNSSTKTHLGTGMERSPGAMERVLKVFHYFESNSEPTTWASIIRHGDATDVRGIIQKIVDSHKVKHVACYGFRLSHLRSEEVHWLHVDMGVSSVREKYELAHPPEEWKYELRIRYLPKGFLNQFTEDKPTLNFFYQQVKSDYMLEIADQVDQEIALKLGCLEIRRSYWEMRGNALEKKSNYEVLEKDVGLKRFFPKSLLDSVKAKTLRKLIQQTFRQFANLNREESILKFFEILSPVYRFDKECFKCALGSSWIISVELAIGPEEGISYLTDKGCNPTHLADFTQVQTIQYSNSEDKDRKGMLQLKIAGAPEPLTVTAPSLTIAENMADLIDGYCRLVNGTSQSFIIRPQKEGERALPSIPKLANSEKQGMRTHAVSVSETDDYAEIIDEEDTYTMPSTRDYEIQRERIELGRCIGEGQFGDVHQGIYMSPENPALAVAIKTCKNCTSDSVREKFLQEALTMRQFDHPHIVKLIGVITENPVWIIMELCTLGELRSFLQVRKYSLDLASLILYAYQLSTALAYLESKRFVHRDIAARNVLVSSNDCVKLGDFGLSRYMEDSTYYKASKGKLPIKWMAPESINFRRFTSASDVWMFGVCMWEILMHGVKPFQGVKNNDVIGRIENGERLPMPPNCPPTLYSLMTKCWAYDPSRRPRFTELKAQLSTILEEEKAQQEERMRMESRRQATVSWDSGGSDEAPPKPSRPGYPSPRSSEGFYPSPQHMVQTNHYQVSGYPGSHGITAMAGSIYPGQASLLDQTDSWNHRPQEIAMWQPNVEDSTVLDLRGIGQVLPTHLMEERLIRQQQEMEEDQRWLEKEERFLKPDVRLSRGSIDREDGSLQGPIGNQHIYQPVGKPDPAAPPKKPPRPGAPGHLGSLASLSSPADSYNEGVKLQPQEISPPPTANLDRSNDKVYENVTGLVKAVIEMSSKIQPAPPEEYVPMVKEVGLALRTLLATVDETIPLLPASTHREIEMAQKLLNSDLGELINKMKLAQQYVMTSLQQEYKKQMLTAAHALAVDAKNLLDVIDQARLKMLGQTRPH
structure (smiles),measurement,setting,value
COc1ccc([Si](C)(C)[C@H]2[C@H](CC(=O)N3CCC[C@H]3CO)O[C@@]3(C(=O)N(C)c4c(Br)cc(C)cc43)[C@@H]2C)cc1,composite z-score,[1],1.15
same,composite z-score,[2],1.22
same,composite z-score,[3],1.44
same,composite z-score,[4],0.74
same,composite z-score,[5],1.59
same,composite z-score,[6],1.86
same,z-score,[7],-0.0282
same,composite z-score,[8],1.43
same,composite z-score,[9],1.59
same,z-score,[10],0.395 (inactive)
CC(C)Cc1ccc(CN2CC[C@@H](NC(=O)c3ccccc3)C2)cc1,composite z-score,[1],0.44
same,composite z-score,[2],-1.55
same,composite z-score,[3],-0.144
same,composite z-score,[4],0.411
same,composite z-score,[5],-0.0213
same,composite z-score,[6],-0.382
same,z-score,[7],1.81
same,composite z-score,[8],0.247
same,composite z-score,[9],0.0191
same,z-score,[10],0.525 (inactive)
O=C1NC(=O)C2C1C=CC(C(O)c1ccc(F)cc1)N2Nc1ccc(Cl)cc1Cl (stereo not given),composite z-score,[1],1.97
same,composite z-score,[2],0.638
same,composite z-score,[3],-0.0637
same,composite z-score,[4],-0.566
same,composite z-score,[5],-0.157
same,composite z-score,[6],-0.459
same,z-score,[7],-0.553
same,composite z-score,[8],-0.334
same,composite z-score,[9],-0.0287
same,z-score,[10],-1.32 (inactive)
C=C(COC)/C(=C/C[C@@H](OC(C)=O)c1cccc(OCCO)c1)c1cnc2ccccc2c1,composite z-score,[1],0.309
same,composite z-score,[2],0.75
same,composite z-score,[3],-0.012
same,composite z-score,[4],-0.657
same,composite z-score,[5],1.42
same,composite z-score,[6],1.2
same,z-score,[7],0.031
same,composite z-score,[8],1.24
same,composite z-score,[9],1.04
same,z-score,[10],-1.11 (inactive)
O=C1N(Cc2ccccc2)c2ccccc2C[C@@]12N=C(c1ccc(OCCCO)cc1)O[C@H]2c1ccccc1,composite z-score,[1],1.81
same,composite z-score,[2],1.13
same,composite z-score,[3],0.791
same,composite z-score,[4],0.209
same,composite z-score,[5],1.33
same,composite z-score,[6],1.39
same,z-score,[7],-0.518
same,composite z-score,[8],0.309
same,composite z-score,[9],0.294
same,z-score,[10],-2 (inactive)
COC(=O)C(CC#Cc1ccc2c(c1)[C@]1(C(=O)N2)[C@H](c2ccccc2OCCO)N2[C@H](c3ccccc3)[C@H](c3ccccc3)OC(=O)[C@H]2[C@@H]1C(=O)N1CCN(c2ncccn2)CC1)C(=O)OC,composite z-score,[1],1.48
same,composite z-score,[2],1.22
same,composite z-score,[3],0.13
same,composite z-score,[4],0.927
same,composite z-score,[5],1.04
same,composite z-score,[6],1
same,z-score,[7],-1.46
same,composite z-score,[8],0.668
same,composite z-score,[9],0.481
same,z-score,[10],-0.186 (inactive)
C[C@]12C(=O)N(CCO)[C@@H]3C(=O)N(c4ccc(Cl)cc4)CC=CC31O[C@@H]1/C=C\CCCOC(=O)C12 (stereo not given in full),composite z-score,[1],-0.415
same,composite z-score,[2],-0.639
same,composite z-score,[3],-0.422
same,composite z-score,[4],-0.333
same,composite z-score,[5],-0.178
same,composite z-score,[6],-0.711
same,z-score,[7],-0.574
same,composite z-score,[8],-0.185
same,composite z-score,[9],-0.839
same,z-score,[10],-0.0708 (inactive)
CC(C)C[C@H]1NC(=O)CNC(=O)[C@@]23C(=O)N[C@@H](Cc4ccccc4)C2[C@H](C)[C@@]2(C)O[C@H]2C3/C=C/C/C=C\CNC1=O (stereo not given in full),composite z-score,[1],0.0845
same,composite z-score,[2],0.0956
same,composite z-score,[3],-0.419
same,composite z-score,[4],-0.304
same,composite z-score,[5],0.67
same,composite z-score,[6],0.0369
same,z-score,[7],-0.0605
same,composite z-score,[8],0.438
same,composite z-score,[9],0.813
same,z-score,[10],0.151 (inactive)
CC(C)C[C@@H]1NC(=O)[C@H]2C[C@@H](C(=O)O)[C@@H](c3cccc(OCCO)c3)N2C1=O,composite z-score,[1],1.49
same,composite z-score,[2],0.0559
same,composite z-score,[3],0.119
same,composite z-score,[4],0.267
same,composite z-score,[5],1.3
same,composite z-score,[6],1.66
same,z-score,[7],0.951
same,composite z-score,[8],0.797
same,composite z-score,[9],0.325
same,z-score,[10],-1.07 (inactive)
C=C[C@@H](CO)NS(=O)(=O)c1ccc(Br)cc1,composite z-score,[1],-0.371
same,composite z-score,[2],-0.371
same,composite z-score,[3],0.169
same,composite z-score,[4],-0.387
same,composite z-score,[5],0.0216
same,composite z-score,[6],-0.446
same,z-score,[7],-0.297
same,composite z-score,[8],-0.809
same,composite z-score,[9],-0.448
same,z-score,[10],-1.23 (inactive)
C=C(C(=O)CC[C@@H](OC(=O)c1cccnc1)c1cccc(OCCO)c1)C(C)C,composite z-score,[1],0.317
same,composite z-score,[2],-0.4
same,composite z-score,[3],-0.896
same,composite z-score,[4],0.496
same,composite z-score,[5],0.866
same,composite z-score,[6],1.33
same,z-score,[7],0.313
same,composite z-score,[8],1.13
same,composite z-score,[9],0.386
same,z-score,[10],-0.128 (inactive)
CC[C@@H]1C=C(C(=O)O)[C@H](c2cccc(Cl)c2)N1S(=O)(=O)c1ccc(C)cc1,composite z-score,[1],1.47
same,composite z-score,[2],1.14
same,composite z-score,[3],0.887
same,composite z-score,[4],-0.611
same,composite z-score,[5],-0.126
same,composite z-score,[6],-0.686
same,z-score,[7],0.435
same,composite z-score,[8],-0.908
same,composite z-score,[9],0.226
same,z-score,[10],0.556 (inactive)
C=CCNC(=O)[C@H]1[C@@H]2C(=O)O[C@@H](c3ccccc3)[C@@H](c3ccccc3)N2[C@@H](c2ccc(OCCO)cc2)[C@]12C(=O)N(C(=O)OCCOC)c1ccc(C#CCC(C(=O)OC)C(=O)OC)cc12,composite z-score,[1],0.302
same,composite z-score,[2],1.2
same,composite z-score,[3],0.227
same,composite z-score,[4],0.94
same,composite z-score,[5],1.27
same,composite z-score,[6],0.252
same,z-score,[7],-0.933
same,composite z-score,[8],1.27
same,composite z-score,[9],1.26
same,z-score,[10],-0.515 (inactive)
C=CCOC(=O)[C@@H]1[C@H]2C(=O)O[C@H](c3ccccc3)[C@H](c3ccccc3)N2[C@H](c2ccc(OCCOC(=O)[C@@H]3C[C@@H]4C(=O)N[C@@H](CC(C)C)C(=O)N4[C@@H]3c3ccc(O)cc3)cc2)[C@@]12C(=O)Nc1ccc(I)cc12,composite z-score,[1],1.52
same,composite z-score,[2],1.2
same,composite z-score,[3],0.601
same,composite z-score,[4],0.666
same,composite z-score,[5],1.44
same,composite z-score,[6],1.26
same,z-score,[7],-1.58
same,composite z-score,[8],1.44
same,composite z-score,[9],0.182
same,z-score,[10],-0.248 (inactive)
O=C(CS)NCCCCCCNC(=O)[C@H]1C[C@H]2C(=O)NCC(=O)N2[C@H]1c1cccc(OCCO)c1,composite z-score,[1],1.64
same,composite z-score,[2],0.245
same,composite z-score,[3],0.128
same,composite z-score,[4],0.65
same,composite z-score,[5],1.35
same,composite z-score,[6],1.56
same,z-score,[7],-0.698
same,composite z-score,[8],0.47
same,composite z-score,[9],-0.152
same,z-score,[10],0.057 (inactive)
Cc1ccc(S[C@]2(C(=O)NC3CC3)CC(=O)N(C3Cc4ccccc4C3)[C@@H]2c2ccc(CO)cc2I)cc1,composite z-score,[1],0.447
same,composite z-score,[2],0.275
same,composite z-score,[3],-0.3
same,composite z-score,[4],0.484
same,composite z-score,[5],0.0932
same,composite z-score,[6],-0.115
same,z-score,[7],1.57
same,composite z-score,[8],-1.32
same,composite z-score,[9],-0.409
same,z-score,[10],-1.28 (inactive)
